Calls of active or inactive are those of the source. How the source made its calls: active means hit-call score of the fitted dose curve at least 0.9, where 1 is the maximum; inactive means score below 0.9.
Read-out: Macrophage colony-stimulating factor (MCSF), CSF1 (gene 1435)
Assay: BSK_LPS_MCSF: BioMAP Diversity Plus: LPS Assay for Macrophage colony-stimulating factor (MCSF) Biomarker Activity (AID 2283083)
Settings: primary human HUVEC with PBMC; actives raise or lower the signal
Summary of the method: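 HUVEC–PBMC co-culture, M-CSF measured by ELISA 24 h after chemical dosing. Fitted in both directions relative to DMSO as negative control; overt cytotoxicity assessed by SRB total-protein staining in parallel cultures.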

Tumor necrosis factor (Homo sapiens), sequence (P01375 whole entry, looked up): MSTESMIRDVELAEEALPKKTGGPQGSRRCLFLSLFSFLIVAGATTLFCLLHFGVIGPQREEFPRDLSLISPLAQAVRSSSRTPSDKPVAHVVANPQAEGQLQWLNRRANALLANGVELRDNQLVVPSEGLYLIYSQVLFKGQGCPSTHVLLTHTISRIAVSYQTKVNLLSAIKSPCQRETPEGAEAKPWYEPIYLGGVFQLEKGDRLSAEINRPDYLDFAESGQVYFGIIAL
E-selectin (Homo sapiens), sequence (P16581 whole entry, looked up): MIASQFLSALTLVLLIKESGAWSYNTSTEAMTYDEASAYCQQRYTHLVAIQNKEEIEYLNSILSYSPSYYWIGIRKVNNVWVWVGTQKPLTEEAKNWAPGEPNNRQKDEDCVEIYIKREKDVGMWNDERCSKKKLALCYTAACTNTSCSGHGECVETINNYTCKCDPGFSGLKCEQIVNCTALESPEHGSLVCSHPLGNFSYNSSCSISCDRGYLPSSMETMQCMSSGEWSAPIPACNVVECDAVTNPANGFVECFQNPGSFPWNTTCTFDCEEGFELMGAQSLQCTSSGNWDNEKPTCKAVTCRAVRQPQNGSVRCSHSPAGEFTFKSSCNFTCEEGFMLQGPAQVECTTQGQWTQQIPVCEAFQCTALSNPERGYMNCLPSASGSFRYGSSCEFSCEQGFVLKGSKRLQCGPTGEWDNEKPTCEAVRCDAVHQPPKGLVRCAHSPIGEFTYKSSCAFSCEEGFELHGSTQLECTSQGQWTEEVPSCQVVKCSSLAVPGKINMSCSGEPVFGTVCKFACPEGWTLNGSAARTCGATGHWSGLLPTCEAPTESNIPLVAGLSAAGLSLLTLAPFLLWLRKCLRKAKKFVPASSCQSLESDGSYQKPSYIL

| Compound | AC50 | outcome |
| --- | --- | --- |
| CCCCCCCCCCC1CO1 (centres undefined) | 31.6 µM (active) |  |
| Cc1cccnc1 |  | inactive |
| CC(C)CC(=O)CC(C)CC(C)C (centres undefined) |  | inactive |
| CN(C)CCC(c1ccc(Cl)cc1)c1ccccn1 (centres undefined) |  | inactive |

Read-out: Tissue Factor, F3 (gene 2152)
Assay: BSK_LPS_TissueFactor: BioMAP Diversity Plus: LPS Assay for Tissue Factor Biomarker Activity (AID 2283084)
Settings: primary human HUVEC with PBMC; actives raise or lower the signal
Summary of the method: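 Human umbilical vein endothelial cells co-cultured with PBMC were dosed with compound. Cell-surface CD142 was measured by ELISA 24 h later. Activity was fitted bidirectionally against DMSO, with SRB total-protein staining in parallel cultures for cytotoxicity.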

| Compound | AC50 | outcome |
| --- | --- | --- |
| CCCCCCCCCCC1CO1 (centres undefined) | 38.5 µM (active) |  |
| Cc1cccnc1 |  | inactive |
| CC(C)CC(=O)CC(C)CC(C)C (centres undefined) |  | inactive |
| CN(C)CCC(c1ccc(Cl)cc1)c1ccccn1 (centres undefined) |  | inactive |

Read-out: Tumor necrosis factor (Homo sapiens) (UniProt P01375)
Assay: BSK_LPS_TNFa: BioMAP Diversity Plus: LPS Assay for Tumour Necrosis Factor alpha (TNFa) Biomarker Activity (AID 2283085)
Settings: primary human HUVEC with PBMC; actives raise or lower the signal
Summary of the method: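 Human umbilical vein endothelial cells co-cultured with PBMC and stimulated with LPS. TNFa was measured by ELISA 24 h after chemical dosing, fitted bidirectionally relative to DMSO.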

| Compound | AC50 | outcome |
| --- | --- | --- |
| CCCCCCCCCCC1CO1 (centres undefined) | 30.9 µM (active) |  |
| Cc1cccnc1 |  | inactive |
| CC(C)CC(=O)CC(C)CC(C)C (centres undefined) |  | inactive |
| CN(C)CCC(c1ccc(Cl)cc1)c1ccccn1 (centres undefined) |  | inactive |

Read-out: Vascular cell adhesion molecule 1 (VCAM1), VCAM1 (gene 7412)
Assay: BSK_LPS_VCAM1: BioMAP Diversity Plus: LPS Assay for Vascular cell adhesion molecule 1 (VCAM1) Biomarker Activity (AID 2283086)
Settings: primary human HUVEC with PBMC; actives raise or lower the signal
Summary of the method: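 Human umbilical vein endothelial cells co-cultured with PBMC and stimulated with LPS; VCAM-1 measured by ELISA 24 h after dosing. Bidirectional curve fitting against DMSO baseline; cytotoxicity tracked in parallel by SRB total-protein staining.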

| Compound | AC50 | outcome |
| --- | --- | --- |
| CCCCCCCCCCC1CO1 (centres undefined) | 32.3 µM (active) |  |
| Cc1cccnc1 |  | inactive |
| CC(C)CC(=O)CC(C)CC(C)C (centres undefined) |  | inactive |
| CN(C)CCC(c1ccc(Cl)cc1)c1ccccn1 (centres undefined) |  | inactive |

Read-out: CD38, CD38 (gene 952)
Assay: BSK_SAg_CD38: BioMAP Diversity Plus: SAg Assay for CD38 Biomarker Activity (AID 2283087)
Settings: primary human HUVEC with PBMC; actives raise or lower the signal
Summary of the method: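 Human HUVEC plus PBMC co-culture stimulated with superantigen; CD38 measured by ELISA 24 h after chemical dosing. Fluorescence read-out, bidirectional fit against DMSO; cytotoxicity tracked in parallel by SRB and Alamar Blue.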

| Compound | outcome |
| --- | --- |
| CCCCCCCCCCC1CO1 (centres undefined) | inactive |
| Cc1cccnc1 | inactive |
| CC(C)CC(=O)CC(C)CC(C)C (centres undefined) | inactive |
| CN(C)CCC(c1ccc(Cl)cc1)c1ccccn1 (centres undefined) | inactive |

Read-out: CD40, CD40 (gene 958)
Assay: BSK_SAg_CD40: BioMAP Diversity Plus: SAg Assay for CD40 Biomarker Activity (AID 2283088)
Settings: primary human HUVEC with PBMC; actives raise or lower the signal
Summary of the method: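 HUVEC plus PBMC co-culture, superantigen-activated, with CD40 read by ELISA 24 h after dosing. Curves fitted in both directions against DMSO. Overt cytotoxicity checked by parallel SRB total-protein staining.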

| Compound | AC50 | outcome |
| --- | --- | --- |
| CCCCCCCCCCC1CO1 (centres undefined) | 20 µM (active) |  |
| Cc1cccnc1 |  | inactive |
| CC(C)CC(=O)CC(C)CC(C)C (centres undefined) |  | inactive |
| CN(C)CCC(c1ccc(Cl)cc1)c1ccccn1 (centres undefined) |  | inactive |

Read-out: CD69, CD69 (gene 969)
Assay: BSK_SAg_CD69: BioMAP Diversity Plus: SAg Assay for CD69 Biomarker Activity (AID 2283089);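 on AC50: cell surface CD69 protein quantified by ELISA with fluorescence detection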
Settings: primary human HUVEC with PBMC; actives raise or lower the signal
Summary of the method: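 Primary human vascular co-culture (umbilical vein endothelium with peripheral blood mononuclear cells) exposed to test chemical for 24 h. CD69 levels quantified by fluorescence ELISA; DMSO served as negative control for bidirectional fitting.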

| Compound | AC50 | outcome |
| --- | --- | --- |
| CCCCCCCCCCC1CO1 (centres undefined) | 36.7 µM (active) |  |
| Cc1cccnc1 |  | inactive |
| CC(C)CC(=O)CC(C)CC(C)C (centres undefined) |  | inactive |
| CN(C)CCC(c1ccc(Cl)cc1)c1ccccn1 (centres undefined) |  | inactive |

Read-out: Monocyte Chemoattractant Protein-1 (MCP1), CCL2 (gene 6347)
Assay: BSK_SAg_MCP1: BioMAP Diversity Plus: SAg Assay for Monocyte Chemoattractant Protein-1 (MCP1) Biomarker Activity (AID 2283090)
Settings: primary human HUVEC with PBMC; actives raise or lower the signal
Summary of the method: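 MCP-1 levels in the endothelial–PBMC SAg co-culture were quantified by ELISA at 24 h post-dosing; both increases and decreases versus DMSO scored. Cytotoxicity monitored by SRB total protein in parallel cultures.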

| Compound | outcome |
| --- | --- |
| CCCCCCCCCCC1CO1 (centres undefined) | inactive |
| Cc1cccnc1 | inactive |
| CC(C)CC(=O)CC(C)CC(C)C (centres undefined) | inactive |
| CN(C)CCC(c1ccc(Cl)cc1)c1ccccn1 (centres undefined) | inactive |

Read-out: E-selectin (Homo sapiens) (UniProt P16581)
Assay: BSK_SAg_Eselectin: BioMAP Diversity Plus: SAg Assay for Eselectin Biomarker Activity (AID 2283091)
Settings: primary human HUVEC with PBMC; actives raise or lower the signal
Summary of the method: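 Human umbilical vein endothelial cells co-cultured with peripheral blood mononuclear cells, SAg system. E-selectin is measured by ELISA 24 h after dosing and fitted bidirectionally against DMSO. Cytotoxicity is checked by SRB staining of parallel cultures.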

| Compound | AC50 | outcome |
| --- | --- | --- |
| CCCCCCCCCCC1CO1 (centres undefined) | 20 µM (active) |  |
| Cc1cccnc1 |  | inactive |
| CC(C)CC(=O)CC(C)CC(C)C (centres undefined) |  | inactive |
| CN(C)CCC(c1ccc(Cl)cc1)c1ccccn1 (centres undefined) |  | inactive |

Read-out: Monokine induced gamma interferon (MIG), CXCL9 (gene 4283)
Assay: BSK_SAg_MIG: BioMAP Diversity Plus: SAg Assay for Monokine induced gamma interferon (MIG) Biomarker Activity (AID 2283092)
Settings: primary human HUVEC with PBMC; actives raise or lower the signal
Summary of the method: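 Endothelial cells and PBMC were co-cultured, exposed to test chemicals, and sampled 24 h later. MIG was measured by ELISA, and responses were fitted in both directions relative to DMSO.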

| Compound | outcome |
| --- | --- |
| CCCCCCCCCCC1CO1 (centres undefined) | inactive |
| Cc1cccnc1 | inactive |
| CC(C)CC(=O)CC(C)CC(C)C (centres undefined) | inactive |
| CN(C)CCC(c1ccc(Cl)cc1)c1ccccn1 (centres undefined) | inactive |

Read-out: not listed separately
Assay: BSK_SAg_PBMCCytotoxicity: PBMC Cytotoxicity Assessment in the BioMAP Diversity Plus: SAg Assay (AID 2283093);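 further: PBMC viability measured as Alamar Blue reduction fluorescence at 546/580 nm; fitted both ways against DMSO so a hit may be loss or gain of signal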;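 on AC50: PBMC superantigen activated with SEB plus TSST-1 one hour after compound addition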
Settings: primary human HUVEC with PBMC
Summary of the method: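 HUVEC/PBMC co-culture; PBMC exposed to chemical 1 h before SEB and TSST-1 activation (20 ng/mL each), incubated 90 h, then Alamar Blue 6 h, fluorescence 546/580 nm. Bidirectional fit versus DMSO baseline.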

| Compound | AC50 | outcome |
| --- | --- | --- |
| CCCCCCCCCCC1CO1 (centres undefined) | 29.5 µM (active) |  |
| Cc1cccnc1 |  | inactive |
| CC(C)CC(=O)CC(C)CC(C)C (centres undefined) | 33.3 µM (active) |  |
| CN(C)CCC(c1ccc(Cl)cc1)c1ccccn1 (centres undefined) |  | inactive |
